Source: PubChem BioAssay (NCATS)
Results filed as inconclusive are left out. Calls of active or inactive are those of the source. Unless noted, calls follow the shape of the dose curve; as a rule, active = well fitted curve in the direction sought with a large enough effect; inconclusive = small, poorly fitted or top-dose-only effect, or another doubt; inactive = no such curve, though single readings can be large; an effect the other way counts as inactive or inconclusive.

Experiments:
[1] = Cell Viability - HUV-EC-C (AID 542); conditions: HUV-EC-C endothelial cell viability, qHTS; series mostly up to 92.2 µM;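 also: cells exposed to compound for 40 hours; % is scaled to controls: 0 for no effect and ±100 for the full control effect; nearly all actives have a fitted effect of over 35% in size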
How it was run: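 CellTiter-Glo luminescence measured ATP loss in HUV-EC-C cells (1000/well) after 40 hr compound exposure at 37 °C, in complete culture medium. Concentration-response data were Hill-fitted to give AC50.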

[2] = Cell Viability - SH-SY5Y (AID 544); conditions: SH-SY5Y neuroblastoma cell viability; viability change, negative = cytotoxic: at 92.2 µM (top of the series);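 also: cells exposed to compound for 40 hours; nearly all actives have a fitted effect of over 55% in size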
How it was run: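 Cytotoxicity measured via ATP-dependent luciferase luminescence (CellTiter-Glo) following 40 h, 37 °C exposure of 1500 SH-SY5Y cells per well. Concentration-response data were fitted with the standard Hill equation to give AC50.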

[3] = Cell Viability - Mesenchymal (AID 546); conditions: mesenchymal cells viability, qHTS; activity change, negative = cytotoxicity: at 91.7 µM (top of the series);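 also: cells exposed to compound for 40 hours before reading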
How it was run: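 In this qHTS cytotoxicity format, glomerulus-derived human mesenchymal kidney cells received compound for 40 hr, then luciferase-based ATP quantitation. Concentration-response data were fitted with the Hill equation.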

[4] = Cellular Toxicity (caspase-3) HepG2 (AID 654); conditions: HepG2 caspase-3 activation, luminescence; series mostly up to 92.2 µM;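 also: cells exposed to compound for 16 hours before reading; 0% = DMSO alone and 100% = caspase signal from 100 µM tamoxifen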
How it was run: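 Caspase 3/7 activation is measured as a luminescence increase (aminoluciferin substrate) after 16 h compound exposure of human hepatocarcinoma HepG2 cells. AC50 values are Hill fits, scaled between DMSO baseline and 100 uM tamoxifen stimulation.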

[5] = Cellular Toxicity (caspase-3) Jurkat (AID 655); conditions: Jurkat caspase-3 activation, luminescence; caspase-3 activation: at 92.2 µM (top of the series), DMSO = 0%, tamoxifen = 100%;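 also: cells exposed to compound for 16 h at 37 °C before reading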
How it was run: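 5000 Jurkat cells/well; compound 16 hr, 37 °C; Caspase-Glo 3/7 added, 20 min RT; luminescence read. Norm: DMSO = 0%, tamoxifen 100 uM = 100%. AC50, Hill model.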

[6] = Cellular Toxicity (caspase-3) HUV-EC-C (AID 656); conditions: HUV-EC-C cells, caspase-3 activation (apoptosis); series mostly up to 92.2 µM
How it was run: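 qHTS; HUV-EC-C, 1000 cells/well; 5 hr settle, 16 hr cmpd, 37°C; Caspase-Glo 3/7, 20 min RT; luminescence. Norm: DMSO = 0%, tamoxifen 100 uM = 100%. Hill-fit AC50.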

[7] = Cellular Toxicity (caspase-3) SHSY5Y (AID 657); conditions: SH-SY5Y caspase-3 activation; series mostly up to 91.7 µM;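 also: cells exposed to compound for 16 hours at 37 °C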
How it was run: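 qHTS, SH-SY5Y, 1500 cells/well, 5 h pre-incubation 37 °C; compound 16 h 37 °C; Caspase-Glo 3/7 1 h RT; luminescence. Norm.: DMSO = 0, 10 uM staurosporine = 100%. Hill fit → AC50.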

[8] = Cellular Toxicity (caspase-3) BJ (AID 658); conditions: BJ fibroblasts, luminescence; Potency: caspase-3 activation; series mostly up to 91.7 µM;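 also: cells exposed to compound for 16 hours; 0% = DMSO basal and 100% = 10 µM staurosporine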
How it was run: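 Plated BJ cells (1000/well) rested 5 hr, received compound for 16 hr at 37 °C, then Caspase-Glo 3/7 reagent for 1 hr at room temperature before luminescence reading.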

[9] = molecular target: Estrogen receptor (Homo sapiens) (UniProt P03372); assay: qHTS assay for small molecule antagonists of estrogen receptor alpha signaling (AID 588513; active = well fitted curve in the direction sought with a large enough effect in the signal ratio, with a control signal flat, not every such curve was filed as active; the % refers to the signal ratio; also: % is scaled to controls: 0 for no effect and ±100 for the full control effect); conditions: ER-alpha-UAS-bla HEK293, beta-lactamase ratio, antagonist mode; series mostly up to 76.9 µM
Chain of Estrogen receptor (Homo sapiens) (P03372 whole entry, looked up): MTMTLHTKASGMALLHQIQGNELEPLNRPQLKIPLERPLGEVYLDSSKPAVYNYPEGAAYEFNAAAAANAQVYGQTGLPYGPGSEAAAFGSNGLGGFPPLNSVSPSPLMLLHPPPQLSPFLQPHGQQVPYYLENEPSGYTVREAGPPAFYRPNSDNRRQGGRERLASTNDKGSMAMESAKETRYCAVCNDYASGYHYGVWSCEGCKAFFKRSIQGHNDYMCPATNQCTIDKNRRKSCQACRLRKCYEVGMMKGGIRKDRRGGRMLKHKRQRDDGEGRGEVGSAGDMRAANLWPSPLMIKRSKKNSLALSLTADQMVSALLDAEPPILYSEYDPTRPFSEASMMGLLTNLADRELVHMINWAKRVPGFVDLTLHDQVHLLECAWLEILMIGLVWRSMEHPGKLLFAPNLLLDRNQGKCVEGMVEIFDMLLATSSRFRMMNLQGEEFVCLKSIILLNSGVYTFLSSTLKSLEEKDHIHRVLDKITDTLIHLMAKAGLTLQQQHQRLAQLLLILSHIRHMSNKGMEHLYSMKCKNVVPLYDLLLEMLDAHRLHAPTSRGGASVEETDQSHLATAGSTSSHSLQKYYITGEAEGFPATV
How it was run: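 Fluorescence from CCF4 substrate after 2 h at room temperature gave reporter activity; cells had been exposed to compound and 0.5nM 17-beta-estradiol for 18 h at 37 C. Hill-equation fitting yielded IC50 and maximal response.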

[10] = molecular target: Glucocorticoid receptor (Homo sapiens) (UniProt P04150); assay: qHTS assay for small molecule agonists of glucocorticoid receptor signaling (AID 588532; active = well fitted curve in the direction sought with a large enough effect in the signal ratio, with a control signal flat; the % refers to the signal ratio;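 also: 100% = dexamethasone at 0.1 µM and 0% = DMSO only wells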); conditions: HeLa MMTV-bla, beta-lactamase ratio, agonist, 18 h; active compounds read high; percent of dexamethasone control, DMSO zero
Chain of Glucocorticoid receptor (Homo sapiens) (P04150 whole entry, looked up): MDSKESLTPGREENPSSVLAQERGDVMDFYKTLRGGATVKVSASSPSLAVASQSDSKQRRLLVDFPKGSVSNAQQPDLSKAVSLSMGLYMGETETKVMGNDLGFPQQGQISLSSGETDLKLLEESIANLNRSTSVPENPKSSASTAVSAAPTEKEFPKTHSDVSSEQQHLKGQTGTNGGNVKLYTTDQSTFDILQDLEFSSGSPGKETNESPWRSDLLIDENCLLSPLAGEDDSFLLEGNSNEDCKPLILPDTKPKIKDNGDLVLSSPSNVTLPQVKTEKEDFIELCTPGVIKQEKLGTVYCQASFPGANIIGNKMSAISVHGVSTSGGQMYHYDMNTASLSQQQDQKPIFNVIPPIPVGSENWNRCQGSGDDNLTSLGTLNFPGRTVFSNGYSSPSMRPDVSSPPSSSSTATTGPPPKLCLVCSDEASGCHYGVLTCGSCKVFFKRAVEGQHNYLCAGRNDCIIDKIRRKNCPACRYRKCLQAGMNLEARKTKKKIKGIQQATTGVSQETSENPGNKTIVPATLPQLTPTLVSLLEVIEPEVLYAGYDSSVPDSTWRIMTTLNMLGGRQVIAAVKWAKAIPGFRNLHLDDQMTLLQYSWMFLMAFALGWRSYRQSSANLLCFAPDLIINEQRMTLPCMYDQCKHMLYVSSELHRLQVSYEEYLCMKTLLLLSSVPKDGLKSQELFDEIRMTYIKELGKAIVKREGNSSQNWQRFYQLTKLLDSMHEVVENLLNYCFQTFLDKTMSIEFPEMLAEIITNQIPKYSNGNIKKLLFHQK
How it was run: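 MMTV-bla HeLa, beta-lactamase reporter; medium with 1% charcoal/dextran-stripped FBS; cpds up to 92 uM, 18 h, 37 C; CCF4 readout 460/530 nm; Hill fit → EC50, efficacy vs 0.1 uM dexamethasone = 100%.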

[11] = molecular target: Glucocorticoid receptor (Homo sapiens) (UniProt P04150); assay: qHTS assay for small molecule antagonists of glucocorticoid receptor signaling (AID 588533; active = well fitted inhibition curve with a large enough effect in the signal ratio, with a control signal flat, not every such curve was filed as active; the % refers to the signal ratio;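 also: cells stimulated with 2 nM dexamethasone as agonist; potency is read from the fitted curve at half-maximal effect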); conditions: HeLa MMTV-bla, GRE beta-lactamase ratio, antagonist mode, 18 h; series mostly up to 76.8 µM
How it was run: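 Antagonist-mode qHTS: compound titrations added to GRE-bla HeLa cells, then dexamethasone 2 nM final; 18 h, 37 C. CCF4 FRET fluorescence normalized to dexamethasone and DMSO; IC50 from Hill fit.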

[12] = molecular target: Voltage-gated inwardly rectifying potassium channel KCNH2 (Homo sapiens) (UniProt Q12809); assay: qHTS Assay for Small Molecule Inhibitors of the Human hERG Channel Activity (AID 588834); conditions: U2OS BacMam hERG, FluxOR thallium flux fluorescence; series mostly up to 92.2 µM;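 also: top concentration of the series differs between compounds; % is scaled to controls: 0 for no effect and ±100 for the full control effect; lower thallium flux fluorescence means stronger hERG block; nearly all actives have a fitted effect of over 50% in size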
Chain of Voltage-gated inwardly rectifying potassium channel KCNH2 (Homo sapiens) (Q12809 whole entry, looked up): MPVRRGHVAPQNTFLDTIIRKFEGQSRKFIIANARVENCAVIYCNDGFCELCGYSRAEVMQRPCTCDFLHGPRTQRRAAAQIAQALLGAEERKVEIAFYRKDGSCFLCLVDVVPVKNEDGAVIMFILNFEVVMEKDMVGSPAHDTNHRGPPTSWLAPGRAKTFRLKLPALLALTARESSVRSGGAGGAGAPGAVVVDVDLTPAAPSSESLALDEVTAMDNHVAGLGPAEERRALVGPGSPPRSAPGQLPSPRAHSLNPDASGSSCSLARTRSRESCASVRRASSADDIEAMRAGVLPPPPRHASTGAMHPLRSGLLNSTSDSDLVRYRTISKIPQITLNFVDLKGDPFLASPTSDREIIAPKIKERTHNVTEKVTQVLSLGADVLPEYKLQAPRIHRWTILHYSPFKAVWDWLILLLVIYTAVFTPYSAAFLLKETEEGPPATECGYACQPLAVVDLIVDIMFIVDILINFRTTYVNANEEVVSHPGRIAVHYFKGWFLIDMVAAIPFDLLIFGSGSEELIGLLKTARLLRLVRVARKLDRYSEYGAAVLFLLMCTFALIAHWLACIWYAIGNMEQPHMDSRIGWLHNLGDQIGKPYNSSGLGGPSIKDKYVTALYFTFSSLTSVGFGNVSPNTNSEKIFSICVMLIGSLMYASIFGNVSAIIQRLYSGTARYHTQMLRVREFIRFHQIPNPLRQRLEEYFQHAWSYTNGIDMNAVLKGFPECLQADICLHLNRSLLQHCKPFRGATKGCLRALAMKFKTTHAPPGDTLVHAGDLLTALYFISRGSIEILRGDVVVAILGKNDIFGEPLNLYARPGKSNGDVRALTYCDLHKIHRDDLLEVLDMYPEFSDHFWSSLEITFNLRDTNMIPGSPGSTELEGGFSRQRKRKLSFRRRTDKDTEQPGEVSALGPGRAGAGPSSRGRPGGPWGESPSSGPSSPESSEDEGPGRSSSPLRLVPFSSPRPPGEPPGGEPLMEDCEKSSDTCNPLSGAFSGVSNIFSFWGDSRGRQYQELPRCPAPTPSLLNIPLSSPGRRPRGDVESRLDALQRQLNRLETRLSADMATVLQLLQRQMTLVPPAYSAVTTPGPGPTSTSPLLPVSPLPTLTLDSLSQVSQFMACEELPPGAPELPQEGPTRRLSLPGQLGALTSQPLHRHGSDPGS
How it was run: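 Step 1: BacMam hERG transduction of U2OS, 4 hrs RT. Step 2: overnight 37 °C, plate 2000 cells/well, 4 hr. Step 3: FluxOR load, compound 10 min, stimulate, read fluorescence.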

[13] = qHTS assay for small molecule activators of the p53 signaling pathway (AID 651743; active = well fitted activation curve with a large enough effect in the signal ratio, not every such curve was filed as active; the % refers to the signal ratio; also: % of control where 0% means no effect); conditions: HCT-116 p53RE-bla, beta-lactamase FRET ratio, 16 h; activation: active compounds read high
How it was run: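 Agonist-mode quantitative HTS in HCT-116 cells carrying a p53-response-element beta-lactamase reporter; 16 h compound treatment at 37 C, then FRET substrate loading for 2 h at room temperature and fluorescence read.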

[14] = qHTS assay for small molecule activators of the nuclear factor-kappa B (NF-kB) signaling pathway (AID 651749; active = well fitted activation curve with a large enough effect in the signal ratio; the % refers to the signal ratio; also: % of control where 0% means no effect); conditions: NF-kB-bla ME-180 cells, beta-lactamase FRET ratio, 16 h; active compounds read high
How it was run: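 Human ME-180 cervical cells with an NF-kB-bla construct; compounds added via 23 nL pin transfer, DMSO as vehicle; incubation 16 hr. Reporter activity measured by FRET disruption.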

[15] = qHTS assay for small molecule disruptors of the mitochondrial membrane potential - 1 hr assay (AID 651754; calls by dose curve; also: potency is read from the fitted curve at half-maximal effect; nearly all actives have a fitted effect of over 35% in size); conditions: series mostly up to 92.2 µM
How it was run: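 Mitochondrial potential in living HepG2 cells after 1 hr compound treatment at 37C was read with Mito-MPS dye added for a further 30 min. Red aggregate and green monomer fluorescence were measured; loss of potential leaves dye as cytoplasmic monomers.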

[16] = molecular target: Tumor necrosis factor (Homo sapiens) (UniProt P01375); assay: qHTS assay to identify small molecules that stimulate Tumor Necrosis Factor-alpha (TNF-alpha) secretion (AID 651757; active = well fitted curve in the direction sought with a large enough effect in the signal ratio; the % refers to the signal ratio; also: 0% is about no effect); conditions: Human cells, HTRF 665/615 ratio; series mostly up to 92.2 µM
Chain of Tumor necrosis factor (Homo sapiens) (P01375 whole entry, looked up): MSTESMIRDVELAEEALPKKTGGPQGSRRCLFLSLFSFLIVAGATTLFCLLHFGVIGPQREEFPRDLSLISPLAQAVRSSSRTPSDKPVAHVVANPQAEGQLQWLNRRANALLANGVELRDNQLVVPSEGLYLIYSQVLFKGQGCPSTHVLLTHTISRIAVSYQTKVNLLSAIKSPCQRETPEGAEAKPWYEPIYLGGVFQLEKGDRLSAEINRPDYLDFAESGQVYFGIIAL
How it was run: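 Secreted TNF-alpha quantified by TR-FRET sandwich of two labeled anti-TNF-alpha antibodies, incubated 3 hr at room temperature. Preceded by 17 hr, 37 C compound treatment of THP-1 cells at 3000 cells/well.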

[17] = qHTS assay to identify small molecules that stimulate interleukin-8 (IL-8) secretion (AID 651758; active = well fitted activation curve with a large enough effect in the signal ratio; the % refers to the signal ratio; also: 0% is about no effect); conditions: HTRF ratio (665/615); series mostly up to 92.2 µM
How it was run: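 Quantitative HTS in THP-1 monocytic cells at 2000 cells per well, with 16 hrs compound incubation at 37 C. IL-8 in the medium was then quantified by HTRF immunoassay, read after 1-3 hrs at room temperature.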

[18] = qHTS assay for environmental chemicals that activate the Aryl hydrocarbon Receptor (AhR) signaling pathway (AID 651777); conditions: 1A2-DRE human hepatoma cells, luciferase, 24 h; activation: active compounds read high; also: potency is read from the fitted curve at half-maximal effect; nearly all actives have a fitted effect of over 15% in size
How it was run: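 AhR activation is scored as a rise in luciferase from a stable DRE–CYP1A2 promoter construct in human hepatoma cells. Treatment lasts 24 hr at 37 C; detection uses One-Glo after 30 min at room temperature.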

[19] = molecular target: Peroxisome proliferator-activated receptor alpha (Homo sapiens) (UniProt Q07869); assay: qHTS assay for small molecule agonists of the peroxisome proliferator-activated receptor alpha (PPARalpha) signaling pathway (AID 651778); conditions: PathHunter PPARalpha complementation, chemiluminescence, 6 h; max response: active compounds read high; also: % of control where 0% means no effect
Chain of Peroxisome proliferator-activated receptor alpha (Homo sapiens) (Q07869 whole entry, looked up): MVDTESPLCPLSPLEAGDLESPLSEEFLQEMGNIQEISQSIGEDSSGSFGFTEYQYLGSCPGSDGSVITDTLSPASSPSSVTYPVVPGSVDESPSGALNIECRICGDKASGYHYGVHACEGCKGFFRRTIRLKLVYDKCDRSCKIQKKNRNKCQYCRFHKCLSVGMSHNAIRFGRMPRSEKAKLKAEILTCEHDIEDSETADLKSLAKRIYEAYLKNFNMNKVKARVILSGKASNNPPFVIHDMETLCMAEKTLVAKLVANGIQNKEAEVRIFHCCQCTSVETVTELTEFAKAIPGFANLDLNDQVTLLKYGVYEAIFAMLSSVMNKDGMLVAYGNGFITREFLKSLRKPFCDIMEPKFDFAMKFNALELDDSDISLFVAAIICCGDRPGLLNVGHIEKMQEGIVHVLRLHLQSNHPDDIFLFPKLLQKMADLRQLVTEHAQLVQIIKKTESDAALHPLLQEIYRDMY
How it was run: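 Cells plated at 2,000/well and held overnight at 37 C, 5% CO2, then compound added by pin tool for 6 hr; after PathHunter detection reagent and 60 min at room temperature, chemiluminescence from enzyme complementation was read.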

[20] = molecular target: Nuclear receptor ROR-gamma (Homo sapiens) (UniProt P51449); assay: qHTS assay for small molecule antagonists of the retinoid-related orphan receptor gamma (ROR-gamma) signaling pathway (AID 651802); conditions: ROR-gamma antagonist cell reporter assay; series mostly up to 92.2 µM;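 also: CHO cells with doxycycline-induced ROR-gamma expression; luciferase reporter luminescence driven by ROR response element; % is scaled to controls: 0 for no effect and ±100 for the full control effect; nearly all actives have a fitted effect of over 60% in size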
Chain of Nuclear receptor ROR-gamma (Homo sapiens) (P51449 whole entry, looked up): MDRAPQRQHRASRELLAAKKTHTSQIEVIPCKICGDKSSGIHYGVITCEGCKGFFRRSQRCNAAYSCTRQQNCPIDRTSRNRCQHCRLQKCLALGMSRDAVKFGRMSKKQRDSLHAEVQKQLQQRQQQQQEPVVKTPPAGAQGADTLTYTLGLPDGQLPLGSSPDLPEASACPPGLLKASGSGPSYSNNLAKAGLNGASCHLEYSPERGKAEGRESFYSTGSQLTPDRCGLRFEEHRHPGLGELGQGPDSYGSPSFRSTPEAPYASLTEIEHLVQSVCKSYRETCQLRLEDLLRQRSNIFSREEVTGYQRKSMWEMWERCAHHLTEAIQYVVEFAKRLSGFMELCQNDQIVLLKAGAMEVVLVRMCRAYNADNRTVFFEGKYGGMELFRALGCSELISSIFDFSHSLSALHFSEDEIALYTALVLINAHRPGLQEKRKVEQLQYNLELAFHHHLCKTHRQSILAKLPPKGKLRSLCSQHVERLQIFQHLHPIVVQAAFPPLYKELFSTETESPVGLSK
How it was run: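 Luminescence (One-Glo, 30 min RT) measured 16 h after compound addition and doxycycline induction at 37C. Reporter: RORE-luciferase under TET-inducible ROR-gamma in CHO cells.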

O=C(O)c1cc(N=Nc2ccc([N+](=O)[O-])cc2)ccc1O
active: Potency [11] 10 µM | Potency [15] 37.6 µM | Potency [18] 4.47 µM
inactive: Potency [1] | Potency [2] | Potency [3] | Potency [4] | Potency [5] | Potency [6] | Potency [7] | Potency [8] | outcome [9] | activation [10] -18.2% | Potency [12] | activation [13] -5.24% | activation [14] -2.01% | Potency [16] | Potency [17] | max response [19] -12.2% | Potency [20]
